# Measured values: PubChem BioAssay (NCATS)
# Results filed as inconclusive are left out. Entries that show only a call come without a potency. Calls of active or inactive are those of the source. Unless noted, calls follow the shape of the dose curve; as a rule, active = well fitted curve in the direction sought with a large enough effect; inconclusive = small, poorly fitted or top-dose-only effect, or another doubt; inactive = no such curve, though single readings can be large; an effect the other way counts as inactive or inconclusive.
# Tests used:
# [1] = biological target: Glutathione peroxidase 1 (Homo sapiens) (UniProt P07203); assay: Primary qHTS Assay for Inhibitors of Recombinant Selenoprotein Glutathione Peroxidase 1 (GPX1) (AID 1845191); also: nearly all actives have a fitted effect of over 65% in size; also: potency is read from the fitted curve at half-maximal effect
# Glutathione peroxidase 1 (Homo sapiens), sequence (P07203 whole entry, looked up): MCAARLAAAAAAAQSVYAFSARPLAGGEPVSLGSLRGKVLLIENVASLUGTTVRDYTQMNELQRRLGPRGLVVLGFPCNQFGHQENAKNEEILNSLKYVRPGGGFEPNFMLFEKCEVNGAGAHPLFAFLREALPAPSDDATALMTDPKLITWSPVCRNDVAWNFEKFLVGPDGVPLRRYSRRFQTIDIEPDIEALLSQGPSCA
# Method in brief: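 Recombinant GPX1 (10 nM final) was preincubated with compound for 30 min at room temperature, then reacted with 1 mM GSH, 0.5 mM CHP, 0.5 mM NADPH and 100 nM glutathione reductase; NADPH fluorescence (340/450 nm) was read at 0 and 15 min.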
# [2] = biological target: Phospholipid hydroperoxide glutathione peroxidase GPX4 (Homo sapiens) (UniProt P36969); assay: Primary qHTS Assay for Inhibitors of Recombinant Selenoprotein Glutathione Peroxidase 4 (GPX4) (AID 1845192); also: nearly all actives have a fitted effect of over 65% in size; also: potency is read from the fitted curve at half-maximal effect
# Phospholipid hydroperoxide glutathione peroxidase GPX4 (Homo sapiens), sequence (P36969 whole entry, looked up): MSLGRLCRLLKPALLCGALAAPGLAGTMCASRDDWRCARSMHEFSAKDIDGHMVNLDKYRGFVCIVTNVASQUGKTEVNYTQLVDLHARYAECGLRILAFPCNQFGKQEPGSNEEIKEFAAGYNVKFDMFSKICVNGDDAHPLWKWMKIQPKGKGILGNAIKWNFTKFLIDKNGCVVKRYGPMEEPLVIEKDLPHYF
# Method in brief: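 GR-coupled readout: 100 nM GR, 1 mM GSH, 0.5 mM NADPH; NADPH fluorescence (ex 340/em 450 nm) read at t=0 and after 15 min RT. GPX4 200 nM, preincubated 30 min with compound; substrate 0.5 mM CHP.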
# [3] = biological target: Luciferin 4-monooxygenase (Photinus pyralis) (UniProt P08659); assay: Primary firefly luciferase (FLuc) qHTS assay for identification of artifact compounds. (AID 1845220); conditions: outcome: dose series up to 54.1 µM; also: nearly all actives have a fitted effect of over 60% in size
# Method in brief: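 Reaction readout was CCD-imaged luminescence, taken 5 min after adding 10 nM purified firefly enzyme to compound-treated wells holding 10 uM luciferin and ATP in pH 7.6 buffer.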
# [4] = Primary fluorescence-based thiol-reactive (MSTI) qHTS assay for identification of artifact compounds. (AID 1845221);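 also: series mostly up to about 54 µM; thiol-reactive compounds lower the probe fluorescence signal; nearly all actives have a fitted effect of over 65% in size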
# Method in brief: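 In PBS pH 7.4 with 2% DMSO, each compound met 4 uM MSTI for one hour at ambient temperature, shielded from light, before fluorescence detection.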
# [5] = Primary redox qHTS assay for identification of artifact compounds. (AID 1845223)
# Method in brief: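 Amplex Red (25 uM) and HRP (250 mU/mL) in HBSS, with compounds for 15 min, then 250 uM DTT for 30 min, room temperature, dark. Fluorescence 525/598 nm read; normalized to DMSO and 10 uM DA3003; Hill fit.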
# [6] = qHTS drug screen for cell cycle checkpoint inhibitors in PARPi-resistant BRCA-mutant ovarian cancer cell lines. (AID 1963452; calls by dose curve); conditions: PEO1/OlaR viability, CellTiter-Glo luminescence, 96 h, stronger effect = lower value
# Method in brief: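 PEO1, PEO4 and PEO1/OlaR ovarian cancer cells, 600 per well, exposed 96 h at 37C to a dilution series. Viability read by CellTiter-Glo luminescence, normalized to DMSO and empty wells; activity summarized as Z-AUC.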
# [7] = measured here: PEO1 parental Z-AUC
smiles,measurement,setting,value
CCCc1ccc(C(=O)O)cc1,Potency,[1],inactive
same,Potency,[2],inactive
CC(C)(C)c1ccc(CN2CCN(C(c3ccccc3)c3ccc(Cl)cc3)CC2)cc1 (centres undefined),Potency,[1],inactive
same,Potency,[2],inactive
same,outcome,[3],inactive
same,outcome,[4],inactive
same,outcome,[5],inactive
C=CC1=C(C(=O)O)N2C(=O)[C@@H](NC(=O)/C(=N\O)c3csc(N)n3)[C@H]2SC1 (stereo in doubt),Potency,[1],11.4 µM (active)
same,Potency,[2],inactive
CC(=O)N=c1sc(S(N)(=O)=O)nn1C,Potency,[1],inactive
same,Potency,[2],inactive
O=C(OCc1ccccc1)c1ccc(O)cc1,Potency,[1],inactive
same,Potency,[2],inactive
CS(=O)(=O)c1ccc([C@@H](O)[C@@H](COC(=O)CN)NC(=O)C(Cl)Cl)cc1,Potency,[1],inactive
same,Potency,[2],inactive
CN(C)CCC(O)(c1ccccc1)c1ccccc1Cl (centres undefined),Potency,[1],inactive
same,Potency,[2],inactive
OC[C@@H](O)C(O)[C@H](O)CO,Potency,[1],inactive
same,Potency,[2],inactive
CCOC(=O)[C@@H](N)CS,Potency,[2],14.1 µM (active)
CO[C@H]1O[C@@H]2O[C@@]3(C)CC[C@H]4[C@H](C)CC[C@@H]([C@H]1C)[C@@]24OO3,Potency,[2],inactive
same,Z-AUC,[6],-0.105 (inactive)
same,Z-AUC,[6]; [7],0.613
same,Z-AUC,[6]; measured here: PEO4 Z-AUC,0.87
CC[C@H]1OC(=O)C[C@@H](O)[C@H](C)[C@@H](O[C@@H]2O[C@H](C)[C@@H](O[C@H]3C[C@@](C)(O)[C@@H](O)[C@H](C)O3)[C@H](N(C)C)[C@H]2O)[C@@H](CC=O)C[C@@H](C)C(=O)/C=C/C(C)=C/[C@@H]1CO[C@@H]1O[C@H](C)[C@@H](O)[C@@H](OC)[C@H]1OC,Potency,[2],inactive
CC(/C=C/C=C(\C)C(=O)O[C@@H]1O[C@H](CO[C@@H]2O[C@H](CO)[C@@H](O)[C@H](O)[C@H]2O)[C@@H](O)[C@H](O)[C@H]1O)=C\C=C\C=C(C)\C=C\C=C(/C)C(=O)O[C@@H]1O[C@H](CO[C@@H]2O[C@H](CO)[C@@H](O)[C@H](O)[C@H]2O)[C@@H](O)[C@H](O)[C@H]1O,Potency,[2],inactive
CN[C@@H]1[C@@H](O)[C@@H](O[C@@H]2[C@@H](O)[C@H](O[C@H]3O[C@H](CN)[C@@H](O)[C@H](O)[C@H]3O)[C@@H](N)C[C@H]2NC(=O)C(O)CN)OC[C@]1(C)O (some centres undefined),Potency,[1],inactive
same,Potency,[2],inactive
same,Z-AUC,[6],-1.59 (inactive)
same,Z-AUC,[6]; [7],-0.482
same,Z-AUC,[6]; measured here: PEO4 Z-AUC,-1.12
N[C@@H](Cc1cc(I)c(Oc2ccc(O)c(I)c2)c(I)c1)C(=O)O,Potency,[1],inactive
same,outcome,[3],inactive
same,outcome,[4],inactive
same,outcome,[5],inactive
C=CC[N+]1([C@H]2C[C@H]3[C@@H]4CC[C@H]5C[C@H](O)[C@@H](N6CCOCC6)C[C@]5(C)[C@H]4CC[C@]3(C)[C@H]2OC(C)=O)CCCC1,Potency,[1],inactive
same,Z-AUC,[6],1.19 (inactive)
same,Z-AUC,[6]; [7],1.23
same,Z-AUC,[6]; measured here: PEO4 Z-AUC,0.984
